Out of some 65,000 compounds screened, about 450 (0.69%) were called active. The full list was thinned out, with actives kept by preference. Values without a mark were called inactive.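 The calls were made as follows: active = activation above a set limit, the screen-wide mean activation plus 3 SD (cut at about 8.5% in these data); inactive = the rest.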

The target of this assay is 5-hydroxytryptamine receptor 1E (Homo sapiens) (UniProt P28566). The assay is described as follows: 5-HT1E receptor agonists, primary screen, cell-based, HTS (AID 574).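 Also: 100% = positive control agonist at 1 µM giving full maximal response.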 The following applies: CHO 5-HT1E Ga15 NFAT-bla reporter, FRET; at 6 µM; active compounds read high.
5-hydroxytryptamine receptor 1E (Homo sapiens), sequence (P28566 whole entry, looked up): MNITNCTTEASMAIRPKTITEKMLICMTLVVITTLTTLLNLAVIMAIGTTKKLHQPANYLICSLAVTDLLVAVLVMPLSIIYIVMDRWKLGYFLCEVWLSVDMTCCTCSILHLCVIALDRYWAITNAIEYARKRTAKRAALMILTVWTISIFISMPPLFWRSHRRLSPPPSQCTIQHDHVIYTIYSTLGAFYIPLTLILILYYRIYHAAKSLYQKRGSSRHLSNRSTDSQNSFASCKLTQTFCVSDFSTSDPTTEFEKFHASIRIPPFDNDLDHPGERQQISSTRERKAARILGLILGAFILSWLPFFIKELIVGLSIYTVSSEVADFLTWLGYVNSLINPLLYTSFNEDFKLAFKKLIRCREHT
Take `COc1ccc(CN2CCN(c3ccccc3F)CC2)c(OC)c1`: the activation is 54.1% (active).
Under `Fc1cccc(F)c1CN1CCN(Cc2c(F)cccc2F)CC1` stands 1.1%; under `COc1ccccc1CN1CCN(C(=O)Cc2ccccc2)CC1`, -0.5%; under `c1ccc2sc(C3CCCNC3)nc2c1` (stereo not given), 98.8% (active).
`CC[N+]1(C)CCCC(OC(=O)C(O)(c2ccccc2)c2ccccc2)C1` (stereo not given): the activation was -0.1%.
The result for `CCOP(=S)(OCC)SCOC(=O)NCC(=O)OC` reads -0.2%.
Consider `Cc1ccc(P(=S)(c2ccc(C)o2)N2CCOCC2)o1`, for which the activation was -1.7%.
The result for `O=C1NC(=O)C(C/C=C/c2ccccc2)C(=O)N1` reads 0.1%; that for `CC(=NC1CCN(Cc2ccccc2)CC1)c1c(O)n(C)c(=O)n(C)c1=O`, 0%.
Turning to `CC(C)c1ccc(OCC(=O)N2CCN(C)CC2)c(Br)c1`, the activation is -1.2%.

Values taken from PubChem BioAssay AID574 (The Scripps Research Institute Molecular Screening Center, 2007).
